Screens as filed in PubChem BioAssay.
Most compounds without a hit are left out; they make up all but 6% or so of the library.
Sfp inh = blocks B. subtilis Sfp PPTase activity | AID 1490 | Q9F4F7 | Potency, µM, for the others: largest response in the series, negative = inhibition, most hits filed as inhibitors | Biochemical Sfp PPTase activity, qHTS | hit rate 3.5% among 310,000;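 also: the enzyme is Sfp with the accession as filed and its product quenches rhodamine fluorescence; 0% = enzyme reaction without inhibitor and -100% = no enzyme wells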
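Reaction rates are the 30-min fluorescence difference (ex 525, em 598 nm) in wells containing 15 nM Sfp, 5 uM rhodamine-CoA and 12.5 uM BHQ-2-YbbR at pH 7.6 with 10 mM MgCl2.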
VDR inhibitor = vitamin D3 receptor (human) inhibition | hit rate 0.93% among 400,000 | AID 504847 | Potency, µM, for inactives: max response, negative = inhibition, most hits filed as inhibitors | VDR-SRC2-3 peptide fluorescence polarization, 2 h | P11473
Target sequence (P11473 whole entry, looked up): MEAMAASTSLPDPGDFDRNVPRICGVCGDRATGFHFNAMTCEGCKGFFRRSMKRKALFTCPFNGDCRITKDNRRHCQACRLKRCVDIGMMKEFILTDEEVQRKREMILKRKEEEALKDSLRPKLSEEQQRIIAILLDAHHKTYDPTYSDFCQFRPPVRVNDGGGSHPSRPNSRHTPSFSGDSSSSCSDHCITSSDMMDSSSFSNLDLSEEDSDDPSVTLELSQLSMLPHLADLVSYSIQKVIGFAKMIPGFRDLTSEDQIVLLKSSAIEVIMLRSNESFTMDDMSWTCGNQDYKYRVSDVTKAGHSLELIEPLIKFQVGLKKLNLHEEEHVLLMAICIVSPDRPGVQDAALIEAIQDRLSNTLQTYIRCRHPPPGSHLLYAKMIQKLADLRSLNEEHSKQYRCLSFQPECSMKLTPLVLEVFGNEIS
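Signal is fluorescence polarization, reporting how far test compounds block the interaction of VDR with the SRC2-3 coregulator peptide after a 2 h room-temperature incubation.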
Tau fibril FP = tau fibrillization inhibition (FP); AID 1468; K18 P301L tau heparin fibrillization, Alexa594 FP, 6 h; P10636; Potency, µM (titrated, usually from 57.7 µM), inactives show at the highest dose activity, negative = inhibition, most hits filed as inhibitors; hit rate 0.39% among 280,000; also: nearly all actives have a fitted effect of over 55% in size
Target sequence (P10636 561-689 P618L limits assumed): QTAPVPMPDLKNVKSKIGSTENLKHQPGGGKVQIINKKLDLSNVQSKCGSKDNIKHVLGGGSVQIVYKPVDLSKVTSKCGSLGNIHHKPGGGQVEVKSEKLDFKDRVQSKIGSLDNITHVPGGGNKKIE
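K18 P301L tau (15 uM unlabeled/0.24 uM Alexa 594-labeled, final) + compound + heparin 20 uM final; 100 mM NaOAc pH 7; 6 hr 37 C; ThT 30 uM final added, 1 hr RT; FP ex 555/em 632 nm.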
PLK1 PBD inh = inhibitors of human PLK1 polo-box domain binding; P53350; Plk1 PBD binding of FITC phosphopeptide, fluorescence polarization; Potency, µM, inactives show max response, negative = inhibition, actives largely listed as inhibitors; hit rate 2.8% among 360,000; AID 720504; also: series mostly up to about 57 µM; nearly all actives have a fitted effect of over 65% in size
Tau fluor cs = counter-screen for tau fibril formation inhibitors. tau K18 P301L Alexa594 fluorescence, heparin fibrillization. Potency, µM (highest dose often 57.7 µM), for the others: top-dose activity change, negative = decrease. hit rate 0.93% among 280,000; also: nearly all actives have a fitted effect of over 55% in size
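Human K18 P301L tau (15 uM unlabeled plus 0.24 uM Alexa 594-labeled, final) in 100 mM sodium acetate pH 7 was mixed with compound and 20 uM heparin and incubated 6 hr at 37 C.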
Tau fibril ThT = blocks human tau fibril formation measured by thioflavin T | recombinant tau K18 P301L, heparin-induced fibrillization, ThT fluorescence | Potency, µM (series often up to 57.4 µM), inactives show at the highest dose activity, negative = inhibition, most hits filed as inhibitors | hit rate 2.1% among 270,000 | AID 1460; also: nearly all actives have a fitted effect of over 55% in size
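Fibril formation assay: tau K18 P301L at 15 uM with trace Alexa 594 label, heparin inducer 20 uM, pH 7 sodium acetate buffer, 37 C for 6 hr; endpoint ThT signal.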
Numbers without * were called inactive; u = inconclusive; x = not tested or not shown; [ ] = remark or other dose. Calls follow the shape of the dose curve; as a rule, active = well fitted curve in the direction sought with a large enough effect; inconclusive = small, poorly fitted or top-dose-only effect, or another doubt; inactive = no such curve, though single readings can be large; an effect the other way counts as inactive or inconclusive. Unless noted, % is scaled to controls: 0 for no effect and ±100 for the full control effect; potency is read from the fitted curve at half-maximal effect.

SMILES | Sfp inh | VDR inhibitor | Tau fibril FP | PLK1 PBD inh | Tau fluor cs | Tau fibril ThT
Clc1ccc(Nc2ccc(NCc3ccccc3)nn2)cc1 | -18% | -3% | 14% | 2% | 13µM*[quencher] | u
O=C1Nc2ccc(F)cc2C12Nc1ccccc1-c1nnc(SCc3ccccc3F)nc1O2 (stereo not drawn) | 2% | -22% | u | u | u | 25µM*
O=C1NC(=Nc2ccccc2)S/C1=C\C=C\c1ccco1 | 14% | u | 1% | u | 0% | 4%
COC(=O)NC(CC(C)=O)c1ccco1 (stereo not drawn) | -5% | x | 5%[11.6 µM] | x | -14%[11.6 µM] | -13%[11.5 µM]
COc1ccc(C)cc1NC(=O)CC(=O)Nc1ccc2nc3n(c(=O)c2c1)CCCCC3 | x | 7% | -1% | x | -17% | -2%
COc1ccc(C(=O)NC(=S)Nc2ccccc2N2CCOCC2)cc1[N+](=O)[O-] | -7% | -7% | -9% | -11% | u | -14%
COc1ccc2nc(NC(=O)c3cc(=O)c4ccccc4o3)sc2c1 | x | 8% | -9% | x | -22% | 0.89µM*
O=C(Cn1cc(S(=O)(=O)N2CCCC2)c(S(=O)(=O)N2CCCC2)c1)NCc1ccco1 | -1% | 0% | x | -4% | x | x
CC(C)(C)N(Cc1ccc2c(c1)OCO2)C(=O)/C=C\S(=O)c1ccccc1 (stereo not drawn) | x | 71µM* | x | u | x | x
O=C1c2ccccc2C(c2nnnn2Cc2ccccc2)N1Cc1cccnc1 (stereo not drawn) | x | x | x | -8% | x | x
NS(=O)(=O)c1ccc(CNC(=O)/C=C/c2ccco2)cc1 | 20µM* | -21% | u | u | -11% | u
Cc1cc(S(=O)(=O)Nc2ccc(O)c(Sc3nc4ccccc4s3)c2)ccc1Cl | x | u | u | x | 10µM*[quencher] | u
CCOC(=O)c1cccc(NC(=O)CN2C(=O)CC(C)(C)Sc3ccccc32)c1 | x | -7% | 3% | x | -21% | -18%
COC(=O)/C=C\c1cc(O)ccc1O | 50µM* | u | 0% | x | -27% | u
N#Cc1c(SCC(N)=O)nsc1SCc1ccc(Cl)cc1 | -1% | 5% | -18% | -2% | -17% | -3%
COc1ccccc1N1CCN(CCCNC(=O)c2cnn(-c3cccc(Cl)c3)c2C2CCN(C(=O)OC(C)(C)C)CC2)CC1 | x | 5% | 3% | x | -15% | u
Cc1cccc(Nc2c3c(nc4nncn24)CCC3)c1C | x | 9% | 2% | x | 4% | 0%
CCc1c2c(nc3ccc(OC)cc13)-c1nc3ccccc3c(=O)n1C2 | 6% | 1% | x | x | x | x
O=[N+]([O-])c1ccc(C(O)CN2CCN(c3ccccc3)CC2)cc1 (stereo not drawn) | 4% | -3% | x | -11% | x | x
Cc1ccc(-c2ccc(/C=N\NC(=O)C3C(=O)NCC3c3ccccc3)o2)cc1Cl (stereo not drawn) | 50µM* | -3% | 3% | -5% | -28% | -11%
Cc1sc(NC(=O)c2ccccc2)c(C(=O)NC(C)C)c1C | 14% | -1% | 5% | -1% | 1% | -8%
O=c1ccc2cccc([N+](=O)[O-])c2[nH]1 | x | x | x | -3% | x | x
Cc1cccc(-n2c(C)nc3cc(C(=O)N4CCOCC4)ccc32)c1 | 25% | u | x | 27µM* | x | x
CC1(C)C[C@@H]1C(=O)N/C(=C\CCCCSC[C@H](N)C(=O)O)C(=O)O | 79µM* | -10% | x | -6% | x | x
COc1cccc(C=NCCNC(=O)c2nonc2N)c1O | 45µM* | u | -3% | -7% | -6% | u
SMILES | Sfp inh | VDR inhibitor | Tau fibril FP | PLK1 PBD inh | Tau fluor cs | Tau fibril ThT
Cc1noc(C)c1S(=O)(=O)Nc1ccc(C#N)cc1 | 19% | -2% | x | -10% | x | x
COc1ccc(NC(=O)Cn2nnnc2-c2ccccc2F)c(C)c1 | x | 9% | -6% | x | 5% | 0%
CCn1c(SCC#N)nc2c(c1=O)C1(CCCC1)Cc1ccccc1-2 | 6% | -8% | 1% | -10% | -11% | -5%
Cc1nnc(NC(=O)Oc2ccccc2)s1 | -6% | 16% | 4% | -10% | -6% | -4%
CCOC(=O)Cn1nnnc1CN(Cc1cccs1)Cc1cc2cc(C)cc(C)c2[nH]c1=O | 16µM* | 9% | 3% | -4% | -14% | -16%
CN(Cc1ccccc1)N=Nc1nc[nH]c1C(N)=O | x | x | x | -4% | x | x
COc1ccc(N2CCN(C(=O)c3cc4c(-c5ccccc5F)nn(C)c4s3)CC2)cc1 | x | -8% | 7% | x | u | u
Cc1cccc(C(=O)Nc2cccc(C(=O)N3CCOCC3)c2)c1 | 18% | 8% | 0% | 3% | -1% | 0%
CCOC(=O)CC1Sc2ccccc2NC1=S (stereo not drawn) | 40µM* | -16% | -20% | -4% | u | u
Clc1ccc(-c2cc3ccccc3nc2N2CCCC2)cc1 | -11% | 4% | u | -9% | -11% | -24%
COc1ccccc1CNC(=O)c1c(N)n(CCCN2CCOCC2)c2nc3ccccc3nc12 | 56µM* | 8% | -8% | 0% | u | 25µM*
C=CCNC(=S)N/N=C(\C)c1cccc(NC(C)=O)c1 | 50µM* | 3% | -8% | -9% | -6% | -8%
CCOC(=O)c1ccc(NC(=O)C2CCCN(c3ncnc4onc(C)c34)C2)cc1 (stereo not drawn) | x | 3% | -11% | x | -9% | -1%
Oc1c(C(c2ccc(Cl)cc2Cl)N2CCCC2)sc2nc(-c3ccco3)nn12 (stereo not drawn) | x | -2% | -4% | x | -3% | -6%
CSc1ccc(C(=S)N2CCN(Cc3ccccc3)CC2)cc1 | 14µM* | -19% | 7% | 21µM* | -25% | -18%
O=C(Nc1ccc(S(=O)(=O)N2CCCCC2c2cccnc2)cc1)c1ccc(F)cc1 (stereo not drawn) | x | 10% | u | x | u | -6%
Oc1c(N=Nc2ccc(F)cc2)ccc2ccccc12 | 20% | u | x | 9.5µM* | x | x
Cc1[nH]nc2c1C(=O)CC(C)(C)C2 | 2% | -3% | 3% | -13% | 3% | 1%
CCCCC(=O)N1C(C)CCC1C (stereo not drawn) | x | x | x | 24µM* | x | x
Cc1ccc(C2=N/C(=C\c3cccs3)C(=O)N2Nc2ccccc2)cc1 | -5% | 19% | -5% | 1% | u | u
